# According to the supplement of paper PMC10849652:
# Of roughly 7,900 targets only a part is listed; those with a hit were picked by preference. About 0.6% of all pairs of compound and target were hits. A number with no mark means an inactive call.
# Tests used:
# Assay in all cases: log2 fold change, soluble protein after heating vs DMSO (PISA); higher = thermal stabilisation; K562 cells, 10 uM, 30 min; active = over 0.2 and 3.5 SD of the protein, either way, in both replicates (recomputed)
# [1] = compound: Cc1ccc(NC(=O)c2ccc(CN3CC[C@H](N(C)C)C3)c(C(F)(F)F)c2)cc1Nc1nccc(-c2cncnc2)n1 [bafetinib]
# How it was run: (§1)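 K562 cells at 2×10^6 cells/mL were exposed to 10 μM compound for 30 min, then aliquots were heated for 3 min across 48°C-58°C, pooled, and extracted in PBS containing 0.5% NP-40 at 4°C. The supernatant after 21,000xg for 90 min was taken as soluble protein and measured by TMTpro 16plex LC-MS/MS with channel sums equalised. Thermal stability is reported relative to control samples, with values from duplicates. Fold changes are given on a log2 scale.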
# [2] = compound: Cc1cccc(CC(=O)N2CCc3c2ccc(-c2cn(C)c4ncnc(N)c24)c3F)n1
# How it was run: as §1
# [3] = compound: Cc1cn(-c2cc(NC(=O)c3ccc(C)c(Nc4nccc(-c5cccnc5)n4)c3)cc(C(F)(F)F)c2)cn1 [nilotinib]
# How it was run: as §1
# [4] = compound: Cc1nc(Nc2n[nH]c3c2CN(C(=O)N[C@H](CN(C)C)c2ccccc2)C3(C)C)c2sccc2n1
# How it was run: as §1
# [5] = compound: Cc1nc(Nc2ncc(C(=O)Nc3c(C)cccc3Cl)s2)cc(N2CCN(CCO)CC2)n1 [dasatinib]
# How it was run: as §1
# [6] = compound: Cc1ncc(-c2ccnc(Nc3ccc(S(C)(=O)=O)cc3)n2)n1C(C)C
# How it was run: as §1
# [7] = compound: Cn1cc(-c2ccc3c(c2)CCN3C(=O)Cc2cccc(C(F)(F)F)c2)c2c(N)ncnc21
# How it was run: as §1
# [8] = compound: Cn1cc(-c2ccc3nnc(C(F)(F)c4ccc5ncccc5c4)n3n2)cn1
# How it was run: as §1
# [9] = compound: Cn1cncc1[C@@](N)(c1ccc(Cl)cc1)c1ccc2c(c1)c(-c1cccc(Cl)c1)cc(=O)n2C [tipifarnib]
# How it was run: as §1
# [10] = compound: FC(F)(F)c1ccc(/C=C/c2nc(COc3ccc(CCCCn4ccnn4)cc3)co2)cc1 [mubritinib]
# How it was run: as §1
# [11] = compound: NC(=O)Nc1cc(-c2cccc(F)c2)sc1C(=O)N[C@H]1CCCNC1
# How it was run: as §1
# [12] = compound: NC(=O)c1cnc(N[C@@H]2CCCC[C@@H]2N)nc1Nc1cccc(-n2nccn2)c1
# How it was run: as §1
# [13] = compound: NC1(c2ccc(-c3nc4ccn5c(=O)[nH]nc5c4cc3-c3ccccc3)cc2)CCC1
# How it was run: as §1
# [14] = compound: NCC(=O)Nc1ccc(-n2nc(C(F)(F)F)cc2-c2ccc3c(ccc4ccccc43)c2)cc1
# How it was run: as §1
# [15] = compound: Nc1ccccc1NC(=O)c1ccc(CNC(=O)OCc2cccnc2)cc1 [entinostat]
# How it was run: as §1
# [16] = compound: O=C(CCCCCCC(=O)Nc1ccccc1)NO [vorinostat]
# How it was run: as §1
# [17] = compound: O=C(CCCCCCNC(=O)c1cnc(N(c2ccccc2)c2ccccc2Cl)nc1)NO [citarinostat]
# How it was run: as §1
# [18] = compound: O=C(O)c1ccc2c(c1)nc(Nc1cccc(Cl)c1)c1ccncc12 [silmitasertib]
# How it was run: as §1
# [19] = compound: O=C1NC(=O)C(c2cnc3ccccn23)=C1c1cn2c3c(cc(F)cc13)CN(C(=O)N1CCCCC1)CC2
# How it was run: as §1
# [20] = compound: c1cc(OCCN2CCCCC2)cc(-c2n[nH]c3ccc(-c4nnc[nH]4)cc23)c1
# How it was run: as §1
# Sequence of UniProt Q6VEQ5 (Q6VEQ5 whole entry, looked up): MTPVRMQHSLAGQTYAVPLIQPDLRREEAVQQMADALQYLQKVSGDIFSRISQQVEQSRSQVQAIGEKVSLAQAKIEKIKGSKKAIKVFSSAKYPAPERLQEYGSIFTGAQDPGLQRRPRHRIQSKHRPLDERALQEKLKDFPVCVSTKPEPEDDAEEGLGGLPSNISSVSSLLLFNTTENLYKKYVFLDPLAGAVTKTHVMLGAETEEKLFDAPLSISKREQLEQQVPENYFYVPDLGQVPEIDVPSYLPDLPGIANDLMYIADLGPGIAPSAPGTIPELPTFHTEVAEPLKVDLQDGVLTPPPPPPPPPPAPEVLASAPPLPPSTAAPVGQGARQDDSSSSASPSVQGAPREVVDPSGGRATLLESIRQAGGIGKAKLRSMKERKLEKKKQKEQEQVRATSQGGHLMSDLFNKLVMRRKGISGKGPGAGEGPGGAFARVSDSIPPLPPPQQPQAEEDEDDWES
# Sequence of UniProt Q12888 (Q12888 whole entry, looked up): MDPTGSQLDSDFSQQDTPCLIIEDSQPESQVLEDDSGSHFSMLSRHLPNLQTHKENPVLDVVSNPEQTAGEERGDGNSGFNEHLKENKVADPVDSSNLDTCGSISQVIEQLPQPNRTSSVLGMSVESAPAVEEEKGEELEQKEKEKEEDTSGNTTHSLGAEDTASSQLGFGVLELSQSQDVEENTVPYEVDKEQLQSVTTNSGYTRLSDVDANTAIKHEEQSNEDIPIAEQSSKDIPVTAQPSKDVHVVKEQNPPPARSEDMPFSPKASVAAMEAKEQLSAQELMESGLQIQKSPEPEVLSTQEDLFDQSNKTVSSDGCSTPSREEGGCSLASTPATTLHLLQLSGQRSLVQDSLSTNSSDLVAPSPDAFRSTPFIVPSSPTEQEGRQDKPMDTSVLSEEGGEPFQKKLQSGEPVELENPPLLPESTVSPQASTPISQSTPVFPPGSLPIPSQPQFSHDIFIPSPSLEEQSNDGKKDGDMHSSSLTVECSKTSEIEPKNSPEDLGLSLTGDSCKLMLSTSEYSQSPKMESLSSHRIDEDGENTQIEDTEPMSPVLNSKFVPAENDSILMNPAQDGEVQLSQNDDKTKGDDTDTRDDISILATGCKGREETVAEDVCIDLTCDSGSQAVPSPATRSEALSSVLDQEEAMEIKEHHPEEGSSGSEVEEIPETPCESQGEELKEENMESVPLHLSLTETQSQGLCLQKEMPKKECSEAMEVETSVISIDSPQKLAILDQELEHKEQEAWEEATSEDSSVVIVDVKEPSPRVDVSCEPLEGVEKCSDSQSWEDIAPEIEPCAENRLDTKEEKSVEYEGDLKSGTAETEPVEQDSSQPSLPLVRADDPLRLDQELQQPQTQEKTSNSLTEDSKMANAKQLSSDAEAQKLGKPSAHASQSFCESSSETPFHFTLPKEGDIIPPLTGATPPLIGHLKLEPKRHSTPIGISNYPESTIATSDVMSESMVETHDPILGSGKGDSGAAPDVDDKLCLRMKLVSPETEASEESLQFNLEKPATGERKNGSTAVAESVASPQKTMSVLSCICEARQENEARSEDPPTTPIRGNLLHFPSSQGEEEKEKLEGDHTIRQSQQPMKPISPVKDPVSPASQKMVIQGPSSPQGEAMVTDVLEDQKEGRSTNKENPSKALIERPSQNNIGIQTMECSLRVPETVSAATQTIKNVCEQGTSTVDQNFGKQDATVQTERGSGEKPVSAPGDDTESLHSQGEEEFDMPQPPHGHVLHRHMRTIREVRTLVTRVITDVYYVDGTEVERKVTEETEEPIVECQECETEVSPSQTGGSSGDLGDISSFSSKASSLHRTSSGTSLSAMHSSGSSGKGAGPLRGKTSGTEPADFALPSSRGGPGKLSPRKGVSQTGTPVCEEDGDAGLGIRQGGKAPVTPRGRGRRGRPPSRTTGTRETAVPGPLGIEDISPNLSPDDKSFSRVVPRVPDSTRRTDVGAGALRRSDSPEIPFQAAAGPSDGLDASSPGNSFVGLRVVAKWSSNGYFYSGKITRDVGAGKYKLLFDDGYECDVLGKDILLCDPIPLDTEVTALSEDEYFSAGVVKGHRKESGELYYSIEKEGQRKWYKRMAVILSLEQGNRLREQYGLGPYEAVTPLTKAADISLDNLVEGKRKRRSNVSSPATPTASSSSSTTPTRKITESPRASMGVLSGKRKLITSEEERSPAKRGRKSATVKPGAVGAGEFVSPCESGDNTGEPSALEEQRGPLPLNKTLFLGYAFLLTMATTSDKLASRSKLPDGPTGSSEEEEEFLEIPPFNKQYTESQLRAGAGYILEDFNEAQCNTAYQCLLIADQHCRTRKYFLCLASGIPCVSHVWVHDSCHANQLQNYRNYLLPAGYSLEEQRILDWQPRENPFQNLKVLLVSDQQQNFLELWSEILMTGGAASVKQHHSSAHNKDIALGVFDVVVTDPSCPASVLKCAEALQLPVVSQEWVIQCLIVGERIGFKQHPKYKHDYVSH
# Sequence of UniProt Q9UID3 (Q9UID3 whole entry, looked up): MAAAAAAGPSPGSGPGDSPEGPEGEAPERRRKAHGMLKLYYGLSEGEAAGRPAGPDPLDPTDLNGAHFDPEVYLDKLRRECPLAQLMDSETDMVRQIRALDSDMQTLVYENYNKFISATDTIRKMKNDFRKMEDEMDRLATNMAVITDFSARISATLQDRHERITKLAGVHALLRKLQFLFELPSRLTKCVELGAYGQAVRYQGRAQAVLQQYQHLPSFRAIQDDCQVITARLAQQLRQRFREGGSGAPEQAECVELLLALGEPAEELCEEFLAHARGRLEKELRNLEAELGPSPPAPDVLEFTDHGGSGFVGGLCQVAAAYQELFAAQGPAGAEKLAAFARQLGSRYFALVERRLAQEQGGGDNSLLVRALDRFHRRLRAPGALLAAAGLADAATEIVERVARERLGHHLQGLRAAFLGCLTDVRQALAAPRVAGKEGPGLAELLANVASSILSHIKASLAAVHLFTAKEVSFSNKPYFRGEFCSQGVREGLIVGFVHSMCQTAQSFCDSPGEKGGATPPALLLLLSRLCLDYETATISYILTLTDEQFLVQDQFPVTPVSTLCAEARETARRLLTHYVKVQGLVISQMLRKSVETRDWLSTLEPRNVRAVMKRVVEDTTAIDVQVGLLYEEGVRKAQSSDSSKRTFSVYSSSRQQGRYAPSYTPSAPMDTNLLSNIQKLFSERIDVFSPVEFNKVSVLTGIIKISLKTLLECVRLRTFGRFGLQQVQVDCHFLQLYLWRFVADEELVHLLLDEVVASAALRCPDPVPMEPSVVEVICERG
# Sequence of UniProt Q9HAD4 (Q9HAD4 whole entry, looked up): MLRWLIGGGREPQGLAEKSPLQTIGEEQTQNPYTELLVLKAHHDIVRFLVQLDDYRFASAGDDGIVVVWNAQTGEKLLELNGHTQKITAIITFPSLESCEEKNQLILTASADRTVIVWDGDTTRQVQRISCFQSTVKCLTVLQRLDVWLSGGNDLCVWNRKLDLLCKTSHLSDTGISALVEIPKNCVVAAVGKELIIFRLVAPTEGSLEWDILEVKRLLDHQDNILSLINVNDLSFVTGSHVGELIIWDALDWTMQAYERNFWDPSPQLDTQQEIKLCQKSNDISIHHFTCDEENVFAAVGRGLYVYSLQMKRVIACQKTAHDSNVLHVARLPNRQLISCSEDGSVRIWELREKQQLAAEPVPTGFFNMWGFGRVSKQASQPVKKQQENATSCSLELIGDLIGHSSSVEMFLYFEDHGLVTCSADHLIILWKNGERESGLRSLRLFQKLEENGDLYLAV
# Sequence of UniProt O60763 (O60763 whole entry, looked up): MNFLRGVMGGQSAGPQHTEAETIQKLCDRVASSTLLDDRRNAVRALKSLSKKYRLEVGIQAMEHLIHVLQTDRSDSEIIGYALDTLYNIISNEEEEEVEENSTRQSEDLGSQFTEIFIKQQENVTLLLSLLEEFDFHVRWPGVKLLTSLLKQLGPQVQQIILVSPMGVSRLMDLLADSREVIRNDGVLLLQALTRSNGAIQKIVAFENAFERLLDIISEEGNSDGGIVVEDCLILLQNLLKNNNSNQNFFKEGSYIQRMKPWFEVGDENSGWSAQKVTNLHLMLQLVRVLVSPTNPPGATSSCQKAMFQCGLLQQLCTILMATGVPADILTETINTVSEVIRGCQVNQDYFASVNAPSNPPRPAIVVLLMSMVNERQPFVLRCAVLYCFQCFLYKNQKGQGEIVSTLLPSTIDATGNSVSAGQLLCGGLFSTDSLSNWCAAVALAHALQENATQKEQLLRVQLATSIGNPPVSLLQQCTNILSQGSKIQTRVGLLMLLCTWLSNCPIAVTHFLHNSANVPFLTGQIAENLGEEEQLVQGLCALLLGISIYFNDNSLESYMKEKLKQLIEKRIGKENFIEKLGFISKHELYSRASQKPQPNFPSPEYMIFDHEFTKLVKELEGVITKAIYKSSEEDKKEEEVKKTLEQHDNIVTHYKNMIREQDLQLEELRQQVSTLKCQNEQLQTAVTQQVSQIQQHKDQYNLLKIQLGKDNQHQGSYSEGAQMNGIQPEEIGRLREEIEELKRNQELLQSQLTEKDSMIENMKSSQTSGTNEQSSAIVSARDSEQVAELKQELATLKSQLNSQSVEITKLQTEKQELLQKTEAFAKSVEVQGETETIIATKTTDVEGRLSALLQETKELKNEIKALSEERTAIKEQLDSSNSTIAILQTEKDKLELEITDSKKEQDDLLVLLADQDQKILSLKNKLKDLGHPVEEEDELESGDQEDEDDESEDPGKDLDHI
# Sequence of UniProt P21796 (P21796 whole entry, looked up): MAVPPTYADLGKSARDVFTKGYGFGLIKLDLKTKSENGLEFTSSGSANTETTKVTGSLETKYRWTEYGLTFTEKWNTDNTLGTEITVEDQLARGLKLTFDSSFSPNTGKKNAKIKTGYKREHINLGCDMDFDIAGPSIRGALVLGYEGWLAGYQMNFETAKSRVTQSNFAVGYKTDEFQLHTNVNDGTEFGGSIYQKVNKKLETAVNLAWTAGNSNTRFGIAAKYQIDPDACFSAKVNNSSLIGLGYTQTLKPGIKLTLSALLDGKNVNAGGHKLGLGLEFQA
Target,log2 fold change [1],log2 fold change [2],log2 fold change [3],log2 fold change [4],log2 fold change [5],log2 fold change [6],log2 fold change [7],log2 fold change [8],log2 fold change [9],log2 fold change [10],log2 fold change [11],log2 fold change [12],log2 fold change [13],log2 fold change [14],log2 fold change [15],log2 fold change [16],log2 fold change [17],log2 fold change [18],log2 fold change [19],log2 fold change [20]
TOM1L1 (UniProt O75674),-0.025,-0.265 (active),-0.003,-0.069,-0.04,0.087,0.031,0.032,0.06,0.034,-0.086,0.102,0.008,0.018,-0.034,0.092,-0.074,0.021,0.008,-0.041
WASH2P (UniProt Q6VEQ5),-0.06,0.017,-0.069,-0.019,0.03,0.01,-0.008,0.011,0.043,0.06,0.067,-0.088,-0.314 (active),0.02,0.028,-0.016,0.029,0.06,0.092,-0.045
VPS51 (UniProt Q9UID3),0.009,0.039,-0.089,-0.037,-0.126,-0.042,-0.075,-0.008,-0.095,0.083,-0.02,-0.119,-0.082,-0.048,0.07,-0.035,-0.002,0.068,0.022,0.1
TNPO3 (UniProt Q9Y5L0),-0.057,0.041,-0.052,-0.123,-0.103,-0.028,-0.001,-0.014,-0.121,0.061,0.026,-0.018,-0.221 (active),-0.024,0.049,0.076,0.058,-0.024,-0.06,-0.059
TP53BP1 isoform 2 (UniProt Q12888),0.004,0.008,-0.001,-0.011,-0.009,-0.027,-0.064,-0.014,0.016,-0.002,0.014,-0.056,-0.072,-0.008,0.018,0.031,0.074,0.117,-0.035,-0.029
TRAM1 (UniProt Q15629),-0.152,0.117,-0.075,0.074,-0.138,0.072,-0.07,0.02,-0.152,-0.022,-0.104,-0.073,-0.162,-0.196,-0.075,0.034,-0.083,0.066,0.025,-0.021
TUBAL3 (UniProt A6NHL2),0.167,0.049,-0.144,0.027,0.051,-0.029,0.005,-0.095,-0.097,-0.01,0,-0.082,-0.006,0.031,0.061,0.037,-0.06,0.087,0.059,-0.291
UBE2E3 (UniProt Q969T4),-0.029,-0.029,-0.126,0.023,-0.113,0.025,-0.028,-0.004,-0.131,0.056,-0.007,-0.052,-0.155,-0.106,0.051,0.103,0.063,-0.016,0.023,-0.007
TOM1 isoform 2 (UniProt O60784),-0.122,0.026,-0.055,-0.104,-0.034,0.116,-0.015,-0.012,0.022,-0.033,-0.002,-0.104,-0.066,-0.082,-0.045,-0.119,0.056,-0.019,-0.026,-0.081
TMEM263 (UniProt Q8WUH6),-0.434,0.037,-0.079,-0.027,-0.249,0.124,-0.011,0.02,-0.182,0.054,-0.044,-0.335,-0.389,-0.299,0.123,0.058,0.068,0.057,-0.08,-0.037
VDAC1 (UniProt P21796),-0.039,-0.037,0.006,0.025,0.035,-0.005,0.02,0.008,0.017,0.02,0.025,0,0.008,0.019,-0.002,-0.044,0.039,-0.015,-0.019,-0.009
UGGT1 (UniProt Q9NYU2),-0.005,-0.007,-0.015,0.016,-0.007,-0.036,-0.017,-0.001,-0.026,-0.043,0.028,-0.025,-0.06,0.017,-0.001,-0.004,0.047,0.01,-0.025,-0.035
WRB (UniProt O00258),-0.072,-0.011,0.015,0.005,0.031,-0.036,-0.011,0.089,0.024,0.052,0.003,0.019,-0.018,0.006,-0.011,-0.035,0.034,0.028,0.062,-0.042
VWA8 (UniProt A3KMH1),-0.113,-0.001,-0.099,-0.018,-0.158,-0.016,-0.057,0.067,0.036,-0.255 (active),-0.017,-0.024,-0.135,-0.016,0.008,0.096,0.048,-0.046,-0.071,-0.039
WDR41 (UniProt Q9HAD4),-0.139,0.169,0,-0.076,-0.082,-0.017,0.012,-0.003,0.023,0.071,0,-0.005,-0.173,-0.005,0.038,0.091,0.036,0.031,-0.11,-0.07
USO1 isoform 2 (UniProt O60763),-0.055,0.036,-0.039,-0.024,-0.052,0.032,-0.017,-0.003,-0.068,0.032,-0.009,0,-0.101,-0.024,0.032,0.018,0.032,0.059,-0.035,-0.013
